According to PubChem BioAssay (NCATS):
Several values for one entry are separate records, joined by “and”; a condition that tells them apart may be missing. Equal entries are not always repeated. Results filed as inconclusive are left out. Where a structure was tested more than once in an assay, its records may differ in their call. Activity calls are given as the source filed them. The call rests on the fitted dose curve; in most records, active means well fitted curve in the direction sought with a large enough effect; inconclusive means small, poorly fitted or top-dose-only effect, or another doubt; inactive means no such curve, though single readings can be large; an effect the other way counts as inactive or inconclusive.

How the values were obtained:
[1] = test system: CRL-7250; assay: Cytotoxic Profiling of Annotated Libraries Using Quantitative High-Throughput Screening (AID 1296008); details: Five cell lines viability, CellTiter-Glo ATP luminescence, 48-72 h; max response: stronger effect = lower value; further: nearly all actives have a fitted effect of over 60% in size; further: potency means the concentration at half of the fitted maximal effect; on max response: on the % scale 0 is the no-effect control and ±100 the full control effect
Procedure, shortened: (§1)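 Cells exposed to compounds for 48 or 72 hr at 37 degrees Celsius. Viability read as ATP-coupled luminescence with CellTiter-Glo after 10 min at room temperature.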

[2] = test system: HEK293; assay: as above; details: Five cell lines viability, CellTiter-Glo ATP luminescence, 48-72 h; max response: stronger effect = lower value
Procedure, shortened: as §1

[3] = test system: KB-3-1; assay: as above; details: Five cell lines viability, CellTiter-Glo ATP luminescence, 48-72 h; max response: stronger effect = lower value
Procedure, shortened: as §1

[4] = test system: NIH3T3; assay: as above; details: Five cell lines viability, CellTiter-Glo ATP luminescence, 48-72 h; max response: stronger effect = lower value
Procedure, shortened: as §1

[5] = test system: MCC-13; assay: qHTS assay to identify novel small-molecules to repurpose for Merkel cell carcinoma treatment (AID 1296009); details: MCC and control cell lines, CellTiter-Glo viability, 72 h; series mostly up to 46 µM; further: nearly all actives have a fitted effect of over 60% in size; further: potency means the concentration at half of the fitted maximal effect
Procedure, shortened: (§2)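 Cells were treated for 72 hr at 37 degree celsius with compounds in 8- or 11-point dose response. Viability was read by CellTiter-Glo luminescence, normalized to no-cell (cytotoxicity) and DMSO controls.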

[6] = test system: MCC-26; assay: as above; details: MCC and control cell lines, CellTiter-Glo viability, 72 h; series mostly up to 46 µM
Procedure, shortened: as §2

[7] = test system: MKL-1; assay: as above; details: MCC and control cell lines, CellTiter-Glo viability, 72 h; series mostly up to 46 µM
Procedure, shortened: as §2

[8] = test system: C33A; assay: Primary qHTS to identify gynecologic anti-cancer compounds using libraries of approved drugs and bioactive compounds (AID 1345084); details: Gynecologic cancer cell panel viability, ATPlite luminescence, 48 h; series mostly up to 57.5 µM; further: on the % scale 0 is the no-effect control and ±100 the full control effect; nearly all actives have a fitted effect of over 55% in size
Procedure, shortened: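 Cells, 1,000 per well, were allowed to settle for 16 h at 37 C before compound addition. Five concentrations were tested for 48 h, and viability was read by ATPlite luminescence after 15 min at room temperature.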

[9] = test system: HaCat; assay: Cytotoxic Profiling of Annotated Libraries Using Quantitative High-Throughput Screening (AID 1296008); details: Five cell lines viability, CellTiter-Glo ATP luminescence, 48-72 h; max response: stronger effect = lower value; further: nearly all actives have a fitted effect of over 60% in size; further: potency means the concentration at half of the fitted maximal effect; on max response: on the % scale 0 is the no-effect control and ±100 the full control effect
Procedure, shortened: as §1

[10] = test system: HACAT; assay: qHTS assay to identify novel small-molecules to repurpose for Merkel cell carcinoma treatment (AID 1296009); details: MCC and control cell lines, CellTiter-Glo viability, 72 h; at 44.8 µM (top of the series) unless noted; further: nearly all actives have a fitted effect of over 60% in size; further: potency means the concentration at half of the fitted maximal effect
Procedure, shortened: as §2

[11] = test system: UISO; assay: as above; details: MCC and control cell lines, CellTiter-Glo viability, 72 h; series mostly up to 46 µM
Procedure, shortened: as §2

[12] = test system: SC27B; assay: qHTS profiling for inhibitors of Plasmodium falciparum proliferation (AID 504749); details: P. falciparum in erythrocytes, SYBR Green DNA, 72 h; series mostly up to 28.7 µM
Procedure, shortened: (§3)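 P. falciparum-infected erythrocytes (0.3% parasitemia, 2.5% hematocrit) incubated with compound 72 h at 37 C, 5% CO2. Parasite DNA detected by SYBR Green after lysis, overnight at room temperature; normalised to 0.29 uM artemisinin and DMSO.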

[13] = test system: TAB109; assay: as above; details: P. falciparum in erythrocytes, SYBR Green DNA, 72 h; series mostly up to 28.7 µM
Procedure, shortened: as §3

[14] = test system: TAB113; assay: as above; details: P. falciparum in erythrocytes, SYBR Green DNA, 72 h; series mostly up to 28.7 µM
Procedure, shortened: as §3

[15] = test system: TAB165; assay: as above; details: P. falciparum in erythrocytes, SYBR Green DNA, 72 h; series mostly up to 28.7 µM
Procedure, shortened: as §3

[16] = test system: W2; assay: as above; details: P. falciparum in erythrocytes, SYBR Green DNA, 72 h; series mostly up to 28.7 µM
Procedure, shortened: as §3

[17] = test system: HEK293T; assay: qHTS assay to identify novel small-molecules to repurpose for Merkel cell carcinoma treatment (AID 1296009); details: MCC and control cell lines, CellTiter-Glo viability, 72 h; at 44.8 µM (top of the series) unless noted; further: nearly all actives have a fitted effect of over 60% in size; further: potency means the concentration at half of the fitted maximal effect
Procedure, shortened: as §2

[18] = test system: MKL-2; assay: as above; details: MCC and control cell lines, CellTiter-Glo viability, 72 h; series mostly up to 46 µM
Procedure, shortened: as §2

[19] = test system: WaGa; assay: as above; details: MCC and control cell lines, CellTiter-Glo viability, 72 h; series mostly up to 46 µM
Procedure, shortened: as §2

[20] = test system: NIH3T3; assay: as above; details: MCC and control cell lines, CellTiter-Glo viability, 72 h; at 44.8 µM (top of the series) unless noted
Procedure, shortened: as §2

CCCS(=O)c1ccc2nc(NC(=O)OC)[nH]c2c1 (stereo unspecified)
inactive: max response [1] -27.5% | max response [4] -29.9% | Potency [5] | Potency [6] | Potency [7] | Potency [8]
active: Potency [1] 21.1 µM | Potency [2] 23.7 µM | Potency [3] 20.6 µM

CN(C)[C@@H](CCOc1cccc2ccccc12)c1ccccc1
inactive: max response [1] -9.42% | outcome [1] | max response [9] 4.48% | outcome [9] | max response [4] -1.45% and -13.3% | outcome [10] | Potency [5] | Potency [6] | Potency [7] | Potency [11] | Potency [8]

COc1ccc(C2(C#N)CCC(C(=O)O)CC2)cc1OC1CCCC1 (stereo unspecified)
inactive: Potency [12] | Potency [13] | Potency [14] | Potency [15] | Potency [16] | outcome [1] | max response [2] 4.74% | outcome [2] | outcome [9] | max response [3] 6.11% and 7.73% and 2.33% | max response [4] 4.78% and 4.09% | outcome [10] | outcome [17] | Potency [5] | Potency [6] | Potency [7] | Potency [18] | Potency [11] | Potency [19] | Potency [8]

COC(=O)N[C@H](C(=O)N[C@@H](Cc1ccccc1)[C@@H](O)CN(Cc1ccc(-c2ccccn2)cc1)NC(=O)[C@@H](NC(=O)OC)C(C)(C)C)C(C)(C)C
inactive: max response [1] -0.779% | max response [2] -5.2% | outcome [2] | max response [9] -5.76% | outcome [9] | max response [3] 5.51% and -5.77% | max response [4] 0.751% and -1.44% | outcome [10] | outcome [17] | Potency [5] | Potency [6] | Potency [7] | Potency [18] | Potency [11] | Potency [19] | Potency [8]

Clc1ccc(C(Cn2ccnc2)OCc2c(Cl)cccc2Cl)c(Cl)c1 (stereo unspecified)
active: Potency [2] 7.5 µM
23.7 µM (active) and inactive: Potency [19]
inactive: max response [1] -2.52% | outcome [1] | max response [9] 1.49% | outcome [9] | max response [3] -15.6% and -6.5% and -4.2% | max response [4] -3.81% and -0.381% | outcome [4] | outcome [10] | Potency [5] | Potency [7] | Potency [18] | outcome [20] | Potency [8]

Cc1cc2cc3c(C)cc(=O)oc3c(C)c2o1
inactive and 4.69 µM (active): Potency [19]
inactive: Potency [12] | Potency [13] | Potency [14] | Potency [15] | Potency [16] | max response [1] 4.53% and -2.29% | max response [2] -0.492% | outcome [2] | max response [9] -8.67% | outcome [9] | max response [3] -3.63% | outcome [3] | max response [4] -1.93% | outcome [4] | outcome [10] | outcome [17] | Potency [5] | Potency [6] | Potency [7] | Potency [18] | outcome [20] | Potency [11] | Potency [8]

CC1(C)CCC(C)(C)c2cc(NC(=O)c3ccc(C(=O)O)cc3)ccc21
inactive: Potency [12] | Potency [13] | Potency [14] | Potency [15] | Potency [16] | max response [1] 0.132% | max response [2] 2.4% | outcome [2] | max response [9] -6.69% | outcome [9] | max response [3] 33.6% | max response [4] -2.77% | outcome [4] | outcome [10] | outcome [17] | Potency [5] | Potency [6] | Potency [7] | outcome [20] | Potency [11] | Potency [19] | Potency [8]

CCC1=C(C)CN(C(=O)NCCc2ccc(S(=O)(=O)NC(=O)NC3CCC(C)CC3)cc2)C1=O (stereo unspecified)
inactive: Potency [12] | Potency [13] | Potency [14] | Potency [15] | Potency [16] | max response [1] 0.534% and 4.01% | outcome [1] | outcome [2] | outcome [9] | max response [3] -10.1% and -9.63% | max response [4] 0.91% | outcome [4] | outcome [10] | outcome [17] | Potency [5] | Potency [6] | Potency [7] | Potency [18] | outcome [20] | Potency [11] | Potency [19] | Potency [8]

COc1ccc2cc([C@H](C)C(=O)O)ccc2c1
inactive: Potency [12] | Potency [13] | Potency [14] | Potency [15] | max response [1] -17% and 0.0913% and -30.7% | max response [2] 0.939% | outcome [2] | max response [9] -13.6% | outcome [9] | max response [3] 11.2% and 5.36% and -1.1% | max response [4] 2.8% and -7.1% | outcome [4] | outcome [10] | outcome [17] | Potency [5] | Potency [6] | Potency [7] | Potency [18] | outcome [20] | Potency [11] | Potency [19] | Potency [8]
